# Laboratory results from PubChem BioAssay.
# A number with no mark means an inactive call. The source made the active and inactive calls. Rule as the data show it: active = inhibition above about 44%; inactive = the rest.
# Target: Steroidogenic factor 1 (Homo sapiens) (UniProt Q13285)
# Assay: SF1 (NR5A1) inverse agonists, counter-screen for LRH-1 inverse agonist project, cell-based, luminescence, high throughput (AID 651614);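 also: cells cotransfected with StAR promoter reporter and SF1 expression vector; 0% = vehicle on cells with receptor and 100% = vehicle on cells lacking receptor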
# Settings: cell-based SF1 luciferase reporter, at 3.6 µM, active compounds read high
# Chain of Steroidogenic factor 1 (Homo sapiens) (Q13285 whole entry, looked up): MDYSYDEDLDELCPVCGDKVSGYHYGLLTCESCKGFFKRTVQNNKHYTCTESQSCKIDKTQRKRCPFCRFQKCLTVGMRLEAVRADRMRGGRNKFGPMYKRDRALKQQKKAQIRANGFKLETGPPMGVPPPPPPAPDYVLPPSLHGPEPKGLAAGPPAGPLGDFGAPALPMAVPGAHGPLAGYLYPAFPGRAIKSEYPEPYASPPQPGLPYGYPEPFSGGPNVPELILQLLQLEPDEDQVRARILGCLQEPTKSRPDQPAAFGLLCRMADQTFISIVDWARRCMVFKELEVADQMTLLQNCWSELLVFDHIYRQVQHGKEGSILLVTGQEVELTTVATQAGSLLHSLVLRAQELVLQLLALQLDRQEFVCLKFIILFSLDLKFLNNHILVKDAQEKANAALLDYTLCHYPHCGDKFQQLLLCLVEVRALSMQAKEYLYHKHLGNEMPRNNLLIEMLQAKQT
row,SMILES,inhibition
1,Cc1onc(-c2c(F)cccc2Cl)c1C(=O)O/N=C(\N)c1ccc([N+](=O)[O-])o1,60.4% (active)
2,COc1ccc(CCNC(=O)CSc2nn3c(=O)c(C)nnc3s2)cc1OC,47.2% (active)
3,Nc1ccccc1Nc1ccncc1[N+](=O)[O-],63.3% (active)
4,CCOC(=O)c1cc2sccc2n1CC(=O)Nc1ccc2c(c1)OCCO2,52.2% (active)
5,COc1cc2c(cc1OC)CN(C(=O)CN1C(=O)NC3(CCC(C)CC3)C1=O)CC2 (stereo unspecified),46.4% (active)
6,CCc1cc(=O)oc2c(C)c(OCC(=O)NC3CC(C)(C)NC(C)(C)C3)ccc12,56.1% (active)
7,O=[N+]([O-])c1ccc(N2CCCCC2)nc1N1CCCCC1,51.2% (active)
8,O=C(COc1cccc2c1CCNC2=O)Nc1cccc(C(F)(F)F)c1,29.9%
9,Cc1ccc(SCC(=O)Nc2ccc(N3CCOCC3)cc2)cc1C,47.2% (active)
10,CC(=O)Nc1ccc(NC(=O)COC(=O)Cc2c[nH]c3ccccc23)cc1,53.8% (active)
11,N#CCCn1cc(/C=N/NC(N)=S)c(-c2ccc(-c3ccccc3)cc2)n1,48.6% (active)
12,OCCCNc1c2ccccc2nc2ccccc12,56.7% (active)
13,CC1(C)CC(=O)C=C(c2ccc3ncccc3c2)C1,52.9% (active)
14,COc1cc(NC(=O)CN2C(=O)NC(c3ccccc3)(c3ccccc3)C2=O)c(C)cc1[N+](=O)[O-],35.3%
15,O=C(COc1ccc(S(=O)(=O)N2CCCC2)cc1Cl)NCc1ccc2c(c1)OCO2,32.6%
16,Cc1csc(=O)n1CCC(=O)OCC(=O)Nc1ccc(N2CCOCC2)cc1,44.2% (active)
